According to PubChem BioAssay AID1159580 (chemical genetic matrix, 2015):
The whole screen tested about 5,500 compounds, of which about 2,000 (36%) were called active. Inconclusive results (about 18%) are left out. No stated cut-off is given here; in the data, active means normalized growth mostly below about 0.91 (no sharp cut-off); inconclusive means no clear call, values can overlap the other calls; inactive means mostly above about 0.92. This is one part of the list.

Test: chemical genetic growth profiling, strain panel (AID 1159580);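 further: tested at 20 µM; growth read once vehicle control cultures reached saturation at 30 °C; 1 = growth at the plate median or of vehicle wells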
Conditions: growth OD

Measured: normalized growth

NC(Cn1ccc(=O)c(O)c1)C(=O)O (configuration not stated)
inactive: S. cerevisiae deletion strains, locus YJR075W, strain HOC1, stronger effect = lower value 1.01 | S. cerevisiae deletion strains, locus YKL009W, strain mrt4, stronger effect = lower value 1.01 | S. cerevisiae deletion strains, locus YKL068W, stronger effect = lower value 0.993 | S. cerevisiae deletion strains, locus YKL085W, strain MDH1 (second series), stronger effect = lower value 0.993 | S. cerevisiae deletion strains, locus YKL085W, strain MDH1, stronger effect = lower value 0.993 | S. cerevisiae deletion strains, locus YKL160W, strain elf1, stronger effect = lower value 1.04 | S. cerevisiae deletion strains, locus YKL190W, strain CNB1, stronger effect = lower value 1.01 | S. cerevisiae deletion strains, locus YKR001C, strain vps1, stronger effect = lower value 0.991 | S. cerevisiae deletion strains, locus YKR026C, strain gcn3, stronger effect = lower value 1.03 | S. cerevisiae deletion strains, locus YKR091W, strain srl3, stronger effect = lower value 1.01 | S. cerevisiae deletion strains, locus YLL001W, strain dnm1, stronger effect = lower value 0.981 | S. cerevisiae deletion strains, locus YLL026W, stronger effect = lower value 1.01 | S. cerevisiae deletion strains, locus YLL041C, strain sdh2, stronger effect = lower value 1.01 | S. cerevisiae deletion strains, locus YLR027C, strain aat2, stronger effect = lower value 1.01 | S. cerevisiae deletion strains, locus YLR039C, strain RIC1, stronger effect = lower value 1.04 | S. cerevisiae deletion strains, locus YLR058C, strain SHM2, stronger effect = lower value 1.01 | S. cerevisiae deletion strains, locus YLR102C, strain apc9, stronger effect = lower value 0.988 | S. cerevisiae deletion strains, locus YLR113W, strain HOG1, stronger effect = lower value 1.03 | S. cerevisiae deletion strains, locus YLR221C, strain rsa3, stronger effect = lower value 1 | S. cerevisiae deletion strains, locus YLR258W, strain gsy2, stronger effect = lower value 1.03 | S. cerevisiae deletion strains, locus YLR262C, strain YPT6 (second series), stronger effect = lower value 0.977 | S. cerevisiae deletion strains, locus YLR262C, strain YPT6, stronger effect = lower value 1.03 | S. cerevisiae deletion strains, locus YLR268W, strain sec22, stronger effect = lower value 0.962 | S. cerevisiae deletion strains, locus YLR320W, strain mms22, stronger effect = lower value 0.981 | S. cerevisiae deletion strains, locus YLR330W, strain CHS5, stronger effect = lower value 1.01 | S. cerevisiae deletion strains, locus YLR342W, strain FKS1 (second series), stronger effect = lower value 1.06 | S. cerevisiae deletion strains, locus YLR342W, strain FKS1, stronger effect = lower value 1.03 | S. cerevisiae deletion strains, locus YLR357W, strain rsc2, stronger effect = lower value 0.986 | S. cerevisiae deletion strains, locus YLR370C, strain arc18, stronger effect = lower value 1.03 | S. cerevisiae deletion strains, locus YLR371W, strain rom2, stronger effect = lower value 0.995 | S. cerevisiae deletion strains, locus YLR384C, strain iki3, stronger effect = lower value 1.03 | S. cerevisiae deletion strains, locus YLR418C, strain cdc73, stronger effect = lower value 0.994 | S. cerevisiae deletion strains, locus YML016C, strain PPZ1, stronger effect = lower value 1.02 | S. cerevisiae deletion strains, locus YML032C, strain rad52, stronger effect = lower value 0.965 | S. cerevisiae deletion strains, locus YML120C, strain ndi1, stronger effect = lower value 1.01 | S. cerevisiae deletion strains, locus YML124C, strain tub3, stronger effect = lower value 0.995 | S. cerevisiae deletion strains, locus YMR058W, strain fet3, stronger effect = lower value 1.01 | S. cerevisiae deletion strains, locus YMR078C, strain ctf18, stronger effect = lower value 0.982 | S. cerevisiae deletion strains, locus YMR125W, strain sto1, stronger effect = lower value 1.04 | S. cerevisiae deletion strains, locus YMR129W, stronger effect = lower value 1.01 | S. cerevisiae deletion strains, locus YMR205C, strain PFK2, stronger effect = lower value 1.01 | S. cerevisiae deletion strains, locus YMR223W, strain ubp8, stronger effect = lower value 1.01 | S. cerevisiae deletion strains, locus YMR231W, strain pep5, stronger effect = lower value 1.02 | S. cerevisiae deletion strains, locus YMR263W, strain SAP30, stronger effect = lower value 1.01 | S. cerevisiae deletion strains, locus YMR307W, strain GAS1, stronger effect = lower value 1.02 | S. cerevisiae deletion strains, locus YNL067W, strain RPL9B, stronger effect = lower value 1.01 | S. cerevisiae deletion strains, locus YNL071W, strain lat1, stronger effect = lower value 1.02 | S. cerevisiae deletion strains, locus YNL128W, strain TEP1, stronger effect = lower value 1.01 | S. cerevisiae deletion strains, locus YNL153C, strain GIM3, stronger effect = lower value 1.01 | S. cerevisiae deletion strains, locus YNL183C, strain NPR1, stronger effect = lower value 0.974 | S. cerevisiae deletion strains, locus YNL209W, strain ssb2, stronger effect = lower value 1.03 | S. cerevisiae deletion strains, locus YNL233W, strain BNI4, stronger effect = lower value 1.02 | S. cerevisiae deletion strains, locus YNL248C, strain rpa49, stronger effect = lower value 1.04 | S. cerevisiae deletion strains, locus YNL250W, strain rad50, stronger effect = lower value 0.978 | S. cerevisiae deletion strains, locus YNL271C, strain bni1, stronger effect = lower value 0.984 | S. cerevisiae deletion strains, locus YNL298W, strain CLA4, stronger effect = lower value 0.987 | S. cerevisiae deletion strains, locus YNL307C, strain MCK1, stronger effect = lower value 0.997 | S. cerevisiae deletion strains, locus YNL322C, strain KRE1 (second series), stronger effect = lower value 1.02 | S. cerevisiae deletion strains, locus YNL322C, strain KRE1, stronger effect = lower value 1.01 | S. cerevisiae deletion strains, locus YNR049C, strain mso1, stronger effect = lower value 1.02 | S. cerevisiae deletion strains, locus YNR052C, strain pop2, stronger effect = lower value 0.992 | S. cerevisiae deletion strains, locus YOL006C, strain TOP1, stronger effect = lower value 1.01 | S. cerevisiae deletion strains, locus YOL012C, strain htz1 0.622 | S. cerevisiae deletion strains, locus YOL147C, strain pex11, stronger effect = lower value 0.985 | S. cerevisiae deletion strains, locus YOR001W, strain rrp6, stronger effect = lower value 0.969 | S. cerevisiae deletion strains, locus YOR061W, strain CKA2, stronger effect = lower value 1.03 | S. cerevisiae deletion strains, locus YOR069W, strain VPS5, stronger effect = lower value 1.01 | S. cerevisiae deletion strains, locus YOR070C, strain gyp1, stronger effect = lower value 1.03 | S. cerevisiae deletion strains, locus YOR080W, strain dia2, stronger effect = lower value 1.01 | S. cerevisiae deletion strains, locus YOR083W, strain WHI5, stronger effect = lower value 0.982 | S. cerevisiae deletion strains, locus YOR106W, strain vam3, stronger effect = lower value 1.02 | S. cerevisiae deletion strains, locus YOR136W, strain idh2, stronger effect = lower value 0.996 | S. cerevisiae deletion strains, locus YOR144C, strain elg1, stronger effect = lower value 0.985 | S. cerevisiae deletion strains, locus YOR184W, strain ser1, stronger effect = lower value 0.99 | S. cerevisiae deletion strains, locus YOR231W, strain MKK1, stronger effect = lower value 1.02 | S. cerevisiae deletion strains, locus YOR265W, strain rbl2, stronger effect = lower value 1.02 | S. cerevisiae deletion strains, locus YOR270C, strain vph1, stronger effect = lower value 1.07 | S. cerevisiae deletion strains, locus YOR290C, strain snf2, stronger effect = lower value 1.04 | S. cerevisiae deletion strains, locus YOR316C, strain cot1, stronger effect = lower value 0.988 | S. cerevisiae deletion strains, locus YPL051W, strain arl3, stronger effect = lower value 1.03 | S. cerevisiae deletion strains, locus YPL055C, strain LGE1, stronger effect = lower value 1.05 | S. cerevisiae deletion strains, locus YPL078C, strain atp4, stronger effect = lower value 1.05 | S. cerevisiae deletion strains, locus YPL106C, strain sse1, stronger effect = lower value 1.02 | S. cerevisiae deletion strains, locus YPL240C, strain hsp82, stronger effect = lower value 1.01 | S. cerevisiae deletion strains, locus YPL241C, strain CIN2, stronger effect = lower value 1.01 | S. cerevisiae deletion strains, locus YPL256C, strain CLN2, stronger effect = lower value 1.03 | S. cerevisiae deletion strains, locus YPR119W, strain clb2, stronger effect = lower value 0.988 | S. cerevisiae deletion strains, locus YPR141C, strain kar3, stronger effect = lower value 0.993 | S. cerevisiae deletion strains, locus YPR163C, strain tif3, stronger effect = lower value 0.987 | S. cerevisiae deletion strains, locus YPR167C, strain met16, stronger effect = lower value 0.99 | S. cerevisiae deletion strains, strain wtn01, stronger effect = lower value 0.991 | S. cerevisiae strains, strain wild type, stronger effect = lower value 1.03
